From the supplement of paper PMC6555819 come the findings set out here.

The test system of the test is VDR:RXRa (NR concentration 270 nM, RXRa partner concentration 90 nM). Description: PBM binding z-score (relative to random genomic background probes); higher = stronger binding; sequences stand for … in GC…GCGATTGACAGCGTAGAATGAAGG
As to the method:
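Protein-binding microarray (Agilent 4x180K custom design, double-stranded 60-nt probes: 5' GC cap, 34-nt variable region, 24-nt constant primer region; full probe sequence given). Purified or IVT nuclear receptor:RXRα heterodimers (3:1 NR:RXRα, mostly 270:90 nM) or homodimers were incubated for 1 h in PBS with 2% milk and no ligand, then detected with Alexa488 antibodies. Fluorescence from o1-orientation probes (~5 replicates averaged) was converted to z-scores against 500 random hg19 background probes. Variable regions are seed direct-repeat (DR0–DR5) sites, all their single-nucleotide variants and half-site ablations.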
Sequence CAAACTAGGTCACCCGAAGGTCAAAGTCCGCATG gave a PBM binding z-score of 5.75.
Next, CGTCCTAGGTCAGCAGGTCAGTGAAAGCGACGTG: 2.07; ATACCAAGGTGATCCTGAGGTCGTTGATACTAAC: 3.42; CCGACTGGGGCAGAAAGGCTACCATACCATCCGG: -0.639.
ATCTCTAGATAAAAGTTCAGTGAATCCCGAGGAT registered a PBM binding z-score of 0.828.
As for ACTTACGGGTCAACGAGATTATAGCACGCGTATA, the PBM binding z-score came to 5.
TCGATTAGGTTACCAATGGGGCATTCAGCTTTCT returned a PBM binding z-score of 0.441.
Turning to CAAACTAGGTCAAGACGTCAAAGTCCGCTTCCCG, the PBM binding z-score is 1.62.
Next, TCTGCTAGGTCAACGATAGTCAGCTAATCTGCTA: 1.24; GCGACAGGGGCAAAGCAGGTTACCATAAGGTTGG: 0.898.
Sequence CCTCGGAGGACCGAAGGTCAGAGCTGTCCGCTTT registered a PBM binding z-score of 0.565.
The sequence ATCTCTAGGTAAACAAGTTCAGTGAATGCCGAAC returned a PBM binding z-score of 4.
CCTACTGGGCCCTCAGGTCATTGATATCAACGTT: the PBM binding z-score was 1.43.
Regarding GCTAGTTGGTCAGTAAAAGGTAACACACCGGTCG, the PBM binding z-score was found to be 0.0911.
With ATCGCTAGGTAAGACTCAGTTCAGTGAAGAACGC, the PBM binding z-score was -0.0263.
CTCGAAAGGTCGGTTGAGGAGAGTATACGGATAA gave a PBM binding z-score of 0.954.
Next, CGCACTAGGTCAAGGACAGTGAATCTCCGCACGC: 1.28.
ATCTCTAGGTAACCATGTTCAGTGAATGCCGAAC yielded a PBM binding z-score of 0.463.
In turn, CATTACGGGTCACGAGGTTATAGCACGACGAGCG came in with a PBM binding z-score of 5.57.
TAGCCTAGGTCAGATCGGGTCAGTATACGCTATA displayed a PBM binding z-score of 3.75.
With ATATGTAGGTTACATCCGGGTCAATCAGGCTATG, the PBM binding z-score worked out at 3.59.
AGAATGAGGTTATTAAGATCAGGCAATTGCGGTC: the PBM binding z-score came out at 2.48.
For the sequence CCTACTGAGCCAAGGTCATTGATCAGTCAAAGCA, the PBM binding z-score amounted to 3.63.
For the sequence GCTAGTTGGTCAGTACAAGGTCACACACCGGTCG, the PBM binding z-score came to 3.24.
TAGCCTAGGACATTCAGGGGCCAGTATAGAAAGC: the PBM binding z-score is -0.174.
CGTCCAAGGTCGATGCTAGGTCAGTGAAAGCATT: the PBM binding z-score was found to be 2.26.
For the sequence CCTTACGGGTCACTCCAGGTTATAACATCGGAGT, the PBM binding z-score was determined as 4.09.
The sequence CGTCCAAGGTCAGAGAGGTCTGTGAATGCCGAGT returned a PBM binding z-score of 4.72.
As to GATACAGGGCCAAGGCCAGAGTACGCGTATTGAT, the PBM binding z-score was -0.59.
Turning to CCTACTGGCCCAAGGTCATTGATCAGTCAAAGCA, the PBM binding z-score came out at 3.26.
In turn, CCTACTGGGCCACGAAAGGTTATTGATTCAGTGA gave a PBM binding z-score of 0.818.
Next, TCTAGCAGGCCAGAGGGGCACTCAAGAGGTACGG: -0.288; TGTAGTTGGTCAAAGGTCACACACTCGAAATGCG: 5.19.
As for AGTCAAAGTTAACTAGGTAACGTAAGATTCAGCT, the PBM binding z-score was -0.0453.
CCTACTGGGCCAAACAGGTCATTGATGCCGATAA had a PBM binding z-score of 2.82.
ATCACTAGGTAAAAGTTCAGTGAATCCCGAGGAT registered a PBM binding z-score of 1.34.
Next, TCTCGGAGGACACGTAGGTCAGAGCTTTCCAGAG: 1.13; GATACAGGGTCAGCTGGAGGCCAGAGTATGGAAA: 3.29.
For CGTTCAAGGTCAGAGAGGTCAGTGAATGCCGAGT, the PBM binding z-score worked out at 7.5.
CCTTACGGGTCAGTCCAGGTTATAGCATCGGAGT registered a PBM binding z-score of 2.9.
